A short description of the assay: general mammalian cell viability loss – inhibitor set, cherry-pick, set 2, cytotoxicity control for miR-122 modulator project, dose response (AID 720697).

Structures are written as SMILES. Results with a measured potency or affinity are listed apart. Results filed as inconclusive are left out. The source made the active and inactive calls.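 Rule for the calls: active = signal loss with fitted half-maximal concentration at or below twice the top valid tested dose in every test run; inconclusive = runs disagree, flat 30 to 70% signal loss, or poor fit; inactive = all runs flat, opposite direction, or potency beyond limit.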

For the molecule `C[C@@H]1CN([C@@H](C)CO)S(=O)(=O)c2ccc(C#Cc3ccncc3)cc2O[C@@H]1CN(C)C(=O)C1CCOCC1`, the outcome was inactive.
Consider `COc1ccc(-c2cc(-c3nc4ccccn4c3NCc3ccccc3)ccc2OC)cc1`, for which the outcome was inactive.
`CC(C)NC(=O)N(C)C[C@H]1Oc2cc(C#C[C@H](C)O)ccc2S(=O)(=O)N([C@@H](C)CO)C[C@H]1C`: the call was inactive.
Take `CCC(=O)Nc1ccc2c(c1)C(=O)N(C)[C@@H]1CC[C@H](CC(=O)Nc3cccc(OC)c3)O[C@@H]1CO2`: the call was inactive.
Take `c1ccc(-n2nnnc2NCCc2c[nH]c3ccccc23)cc1`: the call was inactive.
As to `C[C@@H]1CN([C@@H](C)CO)S(=O)(=O)c2ccc(C3=CCCCC3)cc2O[C@@H]1CN(C)C(=O)Cc1ccncc1`, the result was inactive.
`Cc1cc(C(=O)Nc2ccc3c(c2)C(=O)N(C)[C@H]2CC[C@H](CC(=O)N[C@H](C)c4ccccc4)O[C@H]2CO3)no1`: the outcome was inactive.
Regarding `CO[C@H]1CN(C)C(=O)c2cc(NC(C)=O)ccc2OC[C@@H](C)N(C(=O)CC2CC2)C[C@H]1C`, the call was inactive.
For `COCC(=O)N1C[C@H]2[C@@H](c3ccccc31)[C@H](CO)N2C(=O)Nc1ccccc1Cl`, the molecule was classed as inactive.
For the molecule `O=CN1CCN(C(=O)c2ccccc2F)CC1`, the outcome was inactive.
For `COc1cccc(COc2cc3ccccc3nc2C)c1`, the result was inactive.
With `COc1ccc(C(C#N)Nc2ccc(C)cc2)cc1` (stereo not given) the entry was “inactive”; with `Cc1ccccc1-c1nc(CN2CCCC(C(=O)NCCCN3CCOCC3)C2)c(C)o1` (stereo not given), “inactive”.
`CC(=O)N1[C@H](CO)[C@@H](c2ccccc2)[C@H]1CN(C(=O)NC(C)C)C1CCCC1`: the call was inactive.
With `CCNC(=O)Nc1ccc2c(c1)C(=O)N(C)[C@H]1CC[C@@H](CC(=O)NCCOC)O[C@@H]1CO2` the entry was “inactive”.
Take `CCS(=O)(=O)Nc1ccc2c(c1)C(=O)N(C)[C@@H]1CC[C@@H](CC(=O)NCCCN3CCOCC3)O[C@H]1CO2`: the molecule was classed as inactive.
With `COc1cccc(CNC(=O)C[C@H]2CC[C@@H]3[C@H](COc4ccc(NC(C)=O)cc4C(=O)N3C)O2)c1` the entry was “inactive”; with `C[C@H](CO)N1C[C@H](C)[C@H](CN(C)C(=O)Nc2cccc3ccccc23)Oc2ncc(C#Cc3ccc(C(F)(F)F)cc3)cc2C1=O`, “inactive”; with `CC(C)NC(=O)N1C[C@@H]2[C@H](c3ccccc31)[C@H](CO)N2Cc1ccccc1`, “inactive”.
The value for `CCCNC(=O)N1[C@H](CNC(=O)c2ccc(F)cc2)[C@H](c2ccccc2)[C@@H]1CO` was “inactive”; that for `C/C=C/c1ccc([C@@H]2[C@@H](CO)N(C(C)=O)[C@@H]2CN(C)C(=O)c2ccccn2)cc1` was “inactive”; that for `COCC(=O)Nc1ccc2c(c1)C(=O)N(C)[C@H]1CC[C@@H](CC(=O)NCCCN(C)C)O[C@@H]1CO2` was “inactive”.
Consider `CCCC(=O)Nc1ccc2c(c1)C(=O)N(C)[C@@H]1CC[C@H](CC(=O)NCc3cccc(F)c3)O[C@H]1CO2`, for which the call was inactive.
Turning to `COc1cccc(CNC(=O)C[C@@H]2CC[C@@H]3[C@H](COc4ccc(NC(C)=O)cc4C(=O)N3C)O2)c1`, the result was inactive.
In the case of `CN1C(=O)c2cc(NC(=O)c3ccc(F)cc3)ccc2OC[C@@H]2O[C@@H](CC(=O)O)CC[C@@H]21`, the call was inactive.
In the case of `CCS(=O)(=O)Nc1ccc2c(c1)C(=O)N(C)[C@@H]1CC[C@@H](CC(=O)NCCCN3CCOCC3)O[C@@H]1CO2`, the molecule was called inactive.
`COc1ccc(NC(=O)COC(=O)CCCc2c[nH]c3ccccc23)cc1`: the molecule was called inactive.
The value for `CO[C@H]1CN(C)C(=O)c2cc(NC(=O)Nc3ccc(Cl)c(Cl)c3)ccc2OC[C@@H](C)NC[C@@H]1C` was “inactive”.
The value for `COCC(=O)N(C[C@H]1[C@H](c2ccccc2)[C@@H](CO)N1C(=O)NC(C)C)C(C)C` was “inactive”; that for `CN1C(=O)c2cc(NC(=O)Nc3ccccc3F)ccc2OC[C@@H]2O[C@H](CC(=O)O)CC[C@@H]21` was “inactive”.
The value for `CN1C(=O)c2cc(NC(=O)Nc3ccc(Cl)cc3)ccc2OC[C@@H]2O[C@@H](CC(=O)NCCN3CCCCC3)CC[C@H]21` was “inactive”; that for `CC(=O)Nc1ccc2c(c1)C(=O)N(C)[C@@H]1CC[C@H](CC(=O)NCCCN3CCOCC3)O[C@@H]1CO2` was “inactive”.
`COC(=O)C[C@@H]1CC[C@@H]2[C@H](COc3ccc(NC(=O)c4cc(F)cc(F)c4)cc3C(=O)N2C)O1`: the call was inactive.
For the molecule `CC(C)CC#Cc1ccc2c(c1)O[C@H](CN(C)C(=O)c1cnccn1)[C@H](C)CN([C@@H](C)CO)S2(=O)=O`, the result was inactive.
`C/C=C/c1ccc2c(c1)O[C@H](CN(C)C(=O)Nc1cccc(F)c1)[C@H](C)CN([C@@H](C)CO)S2(=O)=O`: the molecule was called inactive.

The values above are taken from PubChem BioAssay AID720697 (Broad Institute, 2013).
